The results in this text go back to PubChem BioAssay.

SMILES strings stand for the structures. The source made the active and inactive calls.

For one experiment, the target named is Albumin (Bos taurus) (UniProt P02769). In words: bovine serum albumin binders on microarray, profiling panel, artefact control for SMM control protein annotation, biochemical, small-molecule microarray, Alexa647 label, 635/667 nm fluorescence (AID 1118).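 Note: score merges 667 nm emission intensity and signal-to-noise per printed compound spot.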 The settings on record: BSA-A647 binding, fluorescence 635 nm, higher = more signal.
Experiment [1] can be described thus: small-molecule microarray binders of probe aXIP, primary screen, biochemical, NeuroSMM set, 635/667 nm fluorescence (AID 1119).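 Note: probe is the protein aXip251-270 applied at 1 µg/mL to compound-printed slides; binding of probe to printed compounds measured as 667 nm fluorescence plus signal to noise.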 The settings on record: higher = more signal, called active from +8 up or from −8 down.
A short description of experiment [2]: small-molecule binders of probe aNOTCH3, primary screen, biochemical, small-molecule microarray, 635/667 nm fluorescence (AID 1120).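 Note: probe is a biotin-tagged antibody raised against NOTCH3 rather than NOTCH3 protein; score merges spot fluorescence near 667 nm with spot signal to noise.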 The conditions noted are these: higher = more signal.
The nature of experiment [3]: small-molecule binders of probe aNOTCH2, primary screen, biochemical, small-molecule microarray, 635/667 nm fluorescence (AID 1121).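 Note: score merges feature fluorescence read at 667 nm with its signal to noise.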 The settings on record: higher = more signal.
In experiment [4] the target is Carbonic anhydrase 2 (Homo sapiens) (UniProt P00918). In words: CAII small-molecule binders, profiling panel, biochemical, small-molecule microarray, Alexa647-labelled CAII (AID 1122). The conditions noted are these: CAII-A647 binding fluorescence, higher = more signal.
Experiment [5] in a line: COS7 lysate on small-molecule microarray, probe aHis, 635 nm (AID 1123).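 Note: z-score combines 667nm fluorescence intensity with signal-to-noise per printed compound spot.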 The conditions noted are these: COS7 cell lysate, fluorescence, higher = more signal.
The nature of experiment [6]: compound binding in COS7 lysate, probe aLAP1, primary screen, cell lysate, small-molecule microarray (AID 1124).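 Note: lysate comes from COS7 cells expressing LAP1 and is applied at 0.3 µg/mL; score merges spot fluorescence near 667 nm with signal-to-noise over triplicate slides.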 The conditions noted are these: probe aLAP1, fluorescence, higher = more signal.
The next experiment has as its system Sam68 (KHDRBS1). In words: Sam68 small-molecule binders, primary screen, biochemical, small-molecule microarray, 635 nm fluorescence (AID 1125).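 Note: score merges 667 nm channel intensity with signal to noise over triplicate slides.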 The settings on record: small-molecule microarray binding, higher = more signal.
The test system of experiment [7] is Chordin-like protein 2 (CHRDL2). In words: CHRDL2 small-molecule binders, primary screen, biochemical, small-molecule microarray, 635 nm fluorescence (AID 1126).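 Note: printed compound slides probed with Chrdl2 protein at 4 µg/mL for 1 h at 4 C; score merges 667 nm emission intensity with signal to noise over three replicate slides.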 The conditions noted are these: small-molecule microarray binding, fluorescence 635 nm; higher = more signal.
The target in experiment [8] is Concanavalin-A (Canavalia ensiformis) (UniProt P02866). In words: ConA small-molecule binders, primary screen, artefact control for SMM control protein annotation, biochemical, small-molecule microarray, Alexa647 label, 635 nm (AID 1127).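 Note: z combines 667 nm emission intensity with signal-to-noise across three replicate slides.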 The settings on record: ConA-A647 binding fluorescence, higher = more signal.
Concanavalin-A (Canavalia ensiformis), sequence (P02866 whole entry, looked up): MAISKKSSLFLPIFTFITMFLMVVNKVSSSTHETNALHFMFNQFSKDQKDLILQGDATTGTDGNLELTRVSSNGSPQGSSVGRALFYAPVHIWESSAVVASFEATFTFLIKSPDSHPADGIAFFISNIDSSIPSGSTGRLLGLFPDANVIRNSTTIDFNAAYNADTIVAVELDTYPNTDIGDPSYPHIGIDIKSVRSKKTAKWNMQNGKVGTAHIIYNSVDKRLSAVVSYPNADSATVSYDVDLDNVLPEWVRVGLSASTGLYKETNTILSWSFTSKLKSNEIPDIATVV

Albumin (Bos taurus), sequence (P02769 whole entry, looked up): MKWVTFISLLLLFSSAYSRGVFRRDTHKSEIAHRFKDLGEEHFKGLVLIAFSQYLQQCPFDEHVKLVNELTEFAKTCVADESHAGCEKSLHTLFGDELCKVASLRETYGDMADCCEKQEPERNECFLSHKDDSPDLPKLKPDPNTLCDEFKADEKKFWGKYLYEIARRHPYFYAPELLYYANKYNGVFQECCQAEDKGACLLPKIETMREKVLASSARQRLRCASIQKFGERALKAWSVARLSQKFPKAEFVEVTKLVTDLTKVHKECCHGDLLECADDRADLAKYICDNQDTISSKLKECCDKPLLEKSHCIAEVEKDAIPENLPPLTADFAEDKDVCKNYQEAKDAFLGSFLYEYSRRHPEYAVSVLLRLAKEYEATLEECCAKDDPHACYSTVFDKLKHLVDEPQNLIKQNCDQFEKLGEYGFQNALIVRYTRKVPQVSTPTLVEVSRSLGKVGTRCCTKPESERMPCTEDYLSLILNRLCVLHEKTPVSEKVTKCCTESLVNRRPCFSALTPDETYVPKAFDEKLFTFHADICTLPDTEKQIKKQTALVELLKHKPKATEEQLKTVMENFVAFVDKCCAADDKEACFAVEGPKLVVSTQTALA

Turning to `COc1ccc(C(=O)Nc2cccc(CN3C(=O)[C@@]4(O[C@@H](CC(=O)N5CCC[C@H]5CO)[C@H]([Si](C)(C)c5ccc(OC)cc5)[C@H]4C)c4ccccc43)c2)cc1`, the composite z-score in the experiment with Albumin (Bos taurus) was 0.343; in [2], 0.0305; in experiment [3], -0.11; in experiment [4] it was 0.531; in [5], 1.75; in [6], -0.19. The composite z-score stood at 1.34 in the experiment on Sam68 (KHDRBS1), 0.862 in experiment [7] and 1.17 in experiment [8]. In addition, in experiment [1], the composite Z-score is -0.0697 (inactive).
Regarding `C=C(COC)/C(=C/C[C@H](OC(C)=O)c1ccccc1OCCO)c1cc(C(=O)OC)ccc1OC`, the composite z-score with Albumin (Bos taurus) was 0.524; in experiment [2], -0.129; in experiment [3], -0.113; in experiment [4], 0.467; in [5] it was 1.82; in experiment [6] it was -0.175. Besides, the composite z-score is 0.44 in the experiment on Sam68 (KHDRBS1), -0.152 in experiment [7] and 0.362 in experiment [8]. Also, in experiment [1], the composite Z-score is 0.131 (inactive).
With `COC(=O)[C@@]1(Cc2ccc(F)cc2)[C@H]2c3cc(C(=O)N(C)C)n(CCc4ccc(O)c(O)c4)c3C[C@H]2CN1C(=O)c1ccccc1`, the composite z-score with Albumin (Bos taurus) was 0.508; in [2], 0.0807; in [3], 0.256; in [4] it was 0.863; in experiment [5], 3.26; in experiment [6], 0.541. Moreover, the composite z-score in the experiment with Sam68 (KHDRBS1) was 0.0409; in [7], -0.938; in experiment [8], 0.227. Also, the composite Z-score in experiment [1] was 0.964 (inactive).
For `O=C(NCc1ccccc1)[C@@H]1c2ccccc2C(=O)N(Cc2cc(C(F)(F)F)cc(C(F)(F)F)c2)[C@H]1c1ccc(CO)cc1`, the composite z-score was -0.432 in the experiment with Albumin (Bos taurus); 0.104 in experiment [2]; -0.008 in experiment [3]; 0.185 in experiment [4]; 1.55 in [5]; 0.92 in [6]. Besides, the composite z-score with Sam68 (KHDRBS1) is 1.3; in experiment [7], 0.755; in experiment [8] it was 0.609. Also, the composite Z-score in experiment [1] was -0.46 (inactive).
As for `O=C1O[C@@H](c2ccccc2)[C@@H](c2ccccc2)N2[C@@H](c3ccc(OCCO)cc3)[C@]3(C(=O)Nc4ccc(C#CC5(O)CCCCCC5)cc43)[C@@H](C(=O)Nc3nc4ccccc4s3)[C@H]12`, the composite z-score was 0.691 in the experiment with Albumin (Bos taurus); 0.0169 in experiment [2]; -0.0664 in [3]; 0.608 in [4]; 2.31 in experiment [5]; 0.36 in experiment [6]. The composite z-score came out at 1.29 in the experiment on Sam68 (KHDRBS1), 0.583 in experiment [7] and 1.01 in experiment [8]. Moreover, the composite Z-score in [1] was -0.144 (inactive).
With `COC(=O)[C@@]1(Cc2ccc(OC)cc2)[C@H]2c3cc(C(=O)N4CCCC4)n(CCn4cc([N+](=O)[O-])nc4C)c3C[C@H]2CN1C(=O)c1ccccc1`, the composite z-score amounted to 1.05 with Albumin (Bos taurus); 1.67 in experiment [2]; 1 in experiment [3]; 0.62 in experiment [4]; 3.37 in experiment [5]; 0.913 in experiment [6]. The composite z-score with Sam68 (KHDRBS1) stood at 0.654; in [7], 0.406; in experiment [8], 0.716. For the same compound, the composite Z-score in experiment [1] is 0.146 (inactive).
With `COC(=O)[C@]1(CCC(=O)OC(C)(C)C)N=C(c2ccc(OCCCO)cc2)O[C@@H]1c1ccccc1N=[N+]=[N-]`, the composite z-score in the experiment with Albumin (Bos taurus) is -0.257; in [2], -0.122; in experiment [3], -0.0618; in experiment [4], 0.589; in experiment [5] it was 1.63; in experiment [6] it was 0.254. For the same compound, the composite z-score is 0.68 with Sam68 (KHDRBS1), -0.444 in [7] and 0.589 in [8]. In addition, the composite Z-score in experiment [1] was 0.62 (inactive).
Regarding `[N-]=[N+]=Nc1ccccc1C[C@@]1(C(=O)NCC(O)CO)N=C(c2ccc(OCCCO)cc2)O[C@@H]1c1ccccc1` (stereo not given in full), the composite z-score in the experiment with Albumin (Bos taurus) was 0.579; in [2], -0.152; in experiment [3] it was 0.0231; in [4], 0.719; in experiment [5], 2.01; in [6], 0.353. Besides, the composite z-score was 0.206 in the experiment on Sam68 (KHDRBS1), -1.26 in [7] and 0.446 in [8]. The composite Z-score in experiment [1] was -0.362 (inactive).
For the compound `COC(=O)[C@@]1(Cc2ccc(OC)cc2)[C@H]2c3cc(C(=O)N(C)C)[nH]c3C[C@H]2CN1C(=O)c1ccccc1`, the composite z-score in the experiment with Albumin (Bos taurus) was 0.0277; in experiment [2], -0.0477; in [3] it was 0.013; in [4], 0.742; in experiment [5], 0.1; in experiment [6], -0.106. The composite z-score is -1.13 in the experiment with Sam68 (KHDRBS1), -0.372 in experiment [7] and 0.0575 in experiment [8]. In addition, the composite Z-score in [1] is 0.184 (inactive).
For the compound `Cc1ccc(S[C@]2(C(=O)NCc3ccccc3)CC(=O)N(Cc3ccccc3C(F)(F)F)[C@@H]2c2ccc(CO)cc2)cc1`, the composite z-score was -0.17 with Albumin (Bos taurus); -0.413 in experiment [2]; 0.0022 in experiment [3]; -0.333 in experiment [4]; 0.397 in experiment [5]; -0.618 in [6]. Besides, the composite z-score was 0.199 in the experiment with Sam68 (KHDRBS1), -1.77 in [7] and -0.586 in experiment [8]. Further, the composite Z-score in experiment [1] is 0.131 (inactive).
For `[N-]=[N+]=NCc1ccccc1[C@@H]1OC(c2ccc(OCCCO)cc2)=N[C@]1(Cc1ccccc1N=[N+]=[N-])C(=O)O`, the composite z-score with Albumin (Bos taurus) came to 1; in experiment [2], 0.663; in [3], 0.481; in [4], 0.566; in experiment [5], 2.4; in experiment [6] it was 0.262. The composite z-score in the experiment with Sam68 (KHDRBS1) was 1.31; in experiment [7], -0.126; in experiment [8], 1.13. Moreover, the composite Z-score in experiment [1] is -0.164 (inactive).
As for `N#Cc1ccc(NN2C(C(O)C3CC=CCC3)C=CC3C(=O)N(c4ccccc4)C(=O)C32)cc1` (stereo not given), the composite z-score with Albumin (Bos taurus) is 1.03; in [2], 0.106; in [3] it was -0.0037; in [4] it was 0.486; in experiment [5], 3.13; in [6], 0.452. In addition, the composite z-score in the experiment on Sam68 (KHDRBS1) was found to be 1.32; in [7] it was 0.0572; in [8], 1.14. Besides, in experiment [1], the composite Z-score was -0.098 (inactive).
Consider `COc1ccc(C(O)C2C=CC3C(=O)N(c4ccccc4)C(=O)C3N2Nc2ccc([N+](=O)[O-])cc2)c2ccccc12` (stereo not given), for which the composite z-score in the experiment with Albumin (Bos taurus) was 0.941; in [2] it was 0.155; in [3], 0.0702; in experiment [4], 0.575; in [5] it was 2.5; in experiment [6], 1.44. Besides, the composite z-score in the experiment on Sam68 (KHDRBS1) turned out to be 1.3; in [7] it was 0.308; in experiment [8] it was 1.22. The composite Z-score in experiment [1] was 0.372 (inactive).
As to `O=C1C[C@]2(c3ccc([N+](=O)[O-])cc3)C(=O)N(C3CC3)c3cc(CO)ccc3[C@H]2N1C1CCCCC1`, the composite z-score was -0.806 with Albumin (Bos taurus); -0.103 in experiment [2]; -0.172 in [3]; -0.0953 in experiment [4]; 0.792 in [5]; 0.835 in experiment [6]. Further, the composite z-score is 0.0418 in the experiment on Sam68 (KHDRBS1), -0.308 in experiment [7] and 0.55 in [8]. In experiment [1], the composite Z-score is 0.127 (inactive).
